# PG9 Ab binder: small molecules binding HIV-1 gp120 antibody PG9; TR-FRET gp120-PG9 antibody binding; inhibition, % at 6.7 µM; 360,000 compounds, 0.43% hits; in the data active = inhibition above about 8.5%
# LEDGF integ inh: blocks HIV-1 LEDGF/p75-dependent DNA integration. 370,000 compounds, 0.64% hits. inhibition, % at 3.7 µM. AID 743269. TR-FRET IN-LEDGF/p75 DNA integration, Eu/Cy5;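 active = inhibition above the screen-wide mean plus 3 SD, cut at about 13% in these data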;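 also: signal is the Cy5 over europium emission ratio at 671 and 618 nm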
# MBD2 DNA inh: MBD2-methylated oligo binding inhibition | Q9UBB5 | TR-FRET, MBD2 binding to methylated oligonucleotide | inhibition, % at 4.4 µM | 370,000 compounds, 0.31% hits | AID 686964; in the data active = inhibition above about 13%
# UHRF1 MBD2 ctr: UHRF1 methyl-DNA binding inhibition; 370,000 compounds, 0.75% hits; UHRF1 binding to methylated oligo, TR-FRET; AID 687016; inhibition, % at 4.4 µM; in the data active = inhibition above about 21%;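 also: UHRF1 SRA domain binding a hemimethylated CpG hairpin DNA probe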
# Target sequence (Q96T88 whole entry, looked up, the tested form may be a part): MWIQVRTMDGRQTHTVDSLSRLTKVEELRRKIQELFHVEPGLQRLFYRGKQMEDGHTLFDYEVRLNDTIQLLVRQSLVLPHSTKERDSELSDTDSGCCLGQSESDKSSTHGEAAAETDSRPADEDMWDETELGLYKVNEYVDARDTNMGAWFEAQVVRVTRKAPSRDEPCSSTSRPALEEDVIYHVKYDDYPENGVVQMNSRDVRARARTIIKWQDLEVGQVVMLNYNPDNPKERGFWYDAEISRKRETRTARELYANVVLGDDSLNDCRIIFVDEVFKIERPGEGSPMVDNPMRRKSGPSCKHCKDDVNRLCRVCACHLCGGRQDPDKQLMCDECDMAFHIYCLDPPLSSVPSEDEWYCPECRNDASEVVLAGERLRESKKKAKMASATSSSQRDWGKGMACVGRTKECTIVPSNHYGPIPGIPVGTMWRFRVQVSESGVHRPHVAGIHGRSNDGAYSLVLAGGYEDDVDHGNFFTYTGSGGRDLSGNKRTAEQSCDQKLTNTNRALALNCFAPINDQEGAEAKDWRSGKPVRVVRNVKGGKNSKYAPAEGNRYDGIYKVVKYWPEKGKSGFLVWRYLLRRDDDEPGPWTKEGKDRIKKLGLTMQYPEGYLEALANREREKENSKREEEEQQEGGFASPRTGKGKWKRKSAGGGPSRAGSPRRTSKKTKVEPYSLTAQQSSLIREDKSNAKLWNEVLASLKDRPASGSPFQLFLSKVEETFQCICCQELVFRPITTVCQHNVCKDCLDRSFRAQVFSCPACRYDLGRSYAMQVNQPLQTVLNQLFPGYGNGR
# DNMT1 inh: DNMT1 (human) enzyme inhibition; DNMT1 molecular beacon, Hinp1I cleavage, fluorescence; P26358; 360,000 compounds, 0.83% hits; inhibition (reported as % activation of signal), % at 10 µM; in the data active = inhibition above about 50%
# rCAG RNA binder: molecules binding r(CAG) RNA repeats | r(CAG) RNA repeat, TO-PRO-1 dye displacement fluorescence | inhibition, % at 3 µM | 370,000 compounds, 1.3% hits;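 active = inhibition above the plate cutoff, the mean of all test compounds on that plate plus 3 SD, cut at about 35% in these data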;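 also: higher means more dye released from RNA so lower well fluorescence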
# DNMT1 confirm: DNMT1 inhibition confirmation, single concentration | shares compounds with DNMT1 inh | AID 602385 | inhibition, % at 10 µM | DNMT1 molecular beacon HinP1I cleavage, fluorescence | 2,300 compounds, 8% hits;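 active = average inhibition of at least 30% in the single-concentration confirmation test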
# Beacon interf: counter-screen for DNMT1 inhibitors: spectral interference | shares compounds with DNMT1 inh | DNMT1 molecular beacon spectral interference counterscreen, fluorescence 485/520 | activation (fluorescence interference), % at 10 µM | 2,300 compounds, 1% hits | AID 602387;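 active = activation of at least 30% at 10 µM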;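 also: DNMT1 catalytic domain with a HinP1I cleavage step and a FAM/dabcyl DNA beacon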
# Hits are given with their value; – = inactive; · = not tested or not shown. Shown are actives, neighbours in structure and some others; about 3.5% of the full set was active somewhere.
SMILES,PG9 Ab binder,LEDGF integ inh,MBD2 DNA inh,UHRF1 MBD2 ctr,DNMT1 inh,rCAG RNA binder,DNMT1 confirm,Beacon interf
CC1C(=O)OC2C1CCC1(C)C3(C)C(=O)C=CC213 (stereo unspecified),–,–,–,–,–,–,·,·
COc1ccc(N=Cc2ccc(CNS(=O)(=O)c3ccc(Cl)cc3)o2)cc1,–,–,–,–,–,–,·,·
Cc1ccc(Cn2cc(CN(C(C)(C)C)S(=O)(=O)c3ccc(F)cc3Br)nn2)cc1,·,–,–,–,·,–,·,·
CCc1nc2oc3ccccc3c(=O)c2c(=O)n1-c1ccc(C)cc1,–,–,–,–,78,–,–,–
CCCCC1=CC2=C(c3ccco3)C(=O)C(C)(OC(=O)c3ccc(OC)cc3)C(=O)C2=CN1Cc1ccco1 (stereo unspecified),·,·,·,·,55.9,·,–,–
Cc1cccc(CCNC(=O)C2CC(O)CN2C(=O)Nc2ccccc2)c1 (stereo unspecified),–,–,–,–,–,–,·,·
COc1cc([N+](=O)[O-])ccc1-c1ccc(/C=C2\C(=O)ON=C2c2ccccc2)o1,–,–,–,–,80,–,–,–
Cc1cccc(NC(=O)CSc2nnc3ccc(-c4cccnc4)nn23)c1,–,–,–,–,–,–,·,·
O=C(NCc1ccccc1)[C@H]1CCCN1C(=O)[C@H]1CCCN1C(=O)c1ccc(F)c(F)c1,–,–,–,–,·,–,·,·
Cn1cc(CCOCc2ccccn2)c2ccccc21,–,–,–,–,·,–,·,·
CCN(CC)CCOC(=O)c1ccc(N/C=C(/C#N)c2nc(-c3ccc(OC)cc3)cs2)cc1,–,–,–,–,–,–,·,·
O=C(CSc1nnc(COc2ccccc2Cl)o1)NC(=O)NCc1ccco1,–,–,–,–,71.9,–,–,–
O=C(O)C1=C(C(=O)O)C2C=CC1C2,–,–,–,33,60,–,–,–
c1ccc(N=Nc2cn[nH]c2-c2ccco2)cc1,–,–,–,–,–,–,·,·
CCOC(=O)CSc1nsc(SCC(=O)OCC)c1C#N,–,–,–,–,76,–,–,–
CC[C@H](CCCc1ccc(OC)cc1)CCC(=O)N(c1ccccc1)c1ccccc1,·,–,–,–,·,–,·,·
O=C(CSc1nnc(-c2ccco2)o1)c1ccc[nH]1,–,–,–,–,55.0,–,–,–
COc1cc(S(=O)(=O)NCCOC23CC4CC(CC(C4)C2)C3)c(OC)cc1Cl,–,–,–,–,107,–,–,–
O=C(c1ccccc1)C1OC1C(=O)c1ccccc1 (stereo unspecified),–,–,–,–,50,–,–,–
O=C(OC12CCCN(C1)/C(=C/c1ccc(Cl)cc1)C2)c1ccc(F)cc1 (stereo unspecified),·,–,–,–,·,–,·,·
O=c1c2ccccc2oc2ccccc12,–,–,–,–,–,–,·,·
COc1ccc(CNC(=O)COC(=O)CCOc2ccc(C)cc2)cc1OC,–,–,–,–,–,–,·,·
O=C(Nc1ccccc1F)c1ccc(Br)o1,–,–,–,–,69,–,–,–
Cc1cc(=O)oc2c(C)c(OC(C)C(=O)NC(Cc3c[nH]c4ccc(O)cc34)C(=O)O)ccc12 (stereo unspecified),–,–,–,–,85,–,–,–
COCCCN1C(=O)[C@H](CC(=O)NCC2CCCCC2)[C@]2(C(=O)OC)CCCCC=C12,·,–,–,–,·,–,·,·
SMILES,PG9 Ab binder,LEDGF integ inh,MBD2 DNA inh,UHRF1 MBD2 ctr,DNMT1 inh,rCAG RNA binder,DNMT1 confirm,Beacon interf
CCN(CC)C(=O)CSc1ncnc2c(-c3cccs3)nsc12,–,–,–,–,97.0,–,–,–
Cc1nc2c(c(=O)n1CCC1=CCCCC1)c1nc3ccccc3nc1n2/N=C/c1ccco1,–,–,–,–,76.0,–,–,–
O=C(O)c1cccc(-n2cccc2/C=C2/SC(=O)N(CC(=O)N3CCCC3)C2=O)c1,–,–,–,–,70,–,–,–
CC1(C)CC(=O)C(C=NCC2CCN(C(=O)Cc3ccccc3)CC2)=C(O)C1,–,–,–,–,75.5,–,–,–
O=C(O)c1cccc(Nc2nc(-c3ccc([N+](=O)[O-])cc3)nc3ccccc23)c1,–,–,–,–,–,–,·,·
O=C(N/N=C/c1cc(Br)c(Br)o1)C(O)c1ccccc1 (stereo unspecified),–,–,–,–,76.8,–,–,–
Cc1cccc(C)c1N(CC(=O)NCc1ccccc1)C(=O)c1csnn1,–,–,–,–,–,–,·,·

# Compound activity (PubChem)
